Screens: PubChem BioAssay, National Center for Advancing Translational Sciences (NCATS)
ERK EGF inh: qHTS Assay for Inhibitors of the ERK Signaling Pathway using a Homogeneous Screening Assay; Stimulation with EGF; 130,000 compounds, 0.41% hits; Potency, µM (top dose mostly 11.5 µM), for inactives: at the top dose activity change, negative = inhibition, hits mostly inhibitors; HEK293-V1b, EGF-stimulated phospho-ERK AlphaScreen; AID 1454, 2008; active = well fitted inhibition curve with a large enough effect;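 note: plate controls were stimulated vehicle wells for no effect and unstimulated vehicle basal for full effect; nearly all actives have a fitted effect of over 55% in size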
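Phospho-ERK1/2 measured by AlphaScreen (SureFire) after 5 min 25 nM EGF stimulation of V1b-expressing HEK293 cells preincubated 30 min at 37C with titrated compounds; data scaled to DMSO and EGF controls, Hill-fitted AC50.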
* = called active by the depositor; ! = not active in a repeat; [ ] = remark or other dose. Only a selection was taken, and hits are over-represented in it overall. Potency is the fitted concentration of half-maximal effect.

SMILES | ERK EGF inh
N#Cc1ccc(CN2CC[C@@]3(CCCN(C(=O)c4cc(C(F)(F)F)cc(C(F)(F)F)c4)C3)C2)cc1 | 2%
COc1ccc(N2C(=O)C3C(C2=O)C3(c2ccccc2)c2ccccc2)cc1 (stereo not given) | -4%[57.5 µM]
Cn1cccc1C(=O)N1CCC2(CCN(Cc3ccncc3)CC2)CC1 | 2%
Clc1ccccc1C(c1ccccc1)(c1ccccc1)n1ccnc1 | 22µM*!
COc1ccc(-n2nc([N+](=O)[O-])c(=NCCC3=CCCCC3)n2O)cc1 | 28µM*
CCN1/C(=C/c2cc[n+](CCCS(=O)(=O)[O-])c3ccccc23)Sc2ccccc21 | -5%
O=c1c(Cl)c(NCC2CCCO2)cnn1C12CC3CC(CC(C3)C1)C2 (stereo not given) | 13%
C=CC[n+]1ccc(/C=C2\C=Cc3cc(C)ccc3N2CC)c2ccccc21 | 14µM*
COc1ccc(S(=O)(=O)N(C)C)cc1NC(=O)COC(=O)c1nc2nccc(C)n2n1 | -14%[57.5 µM]
NC(C(=O)N[C@@H]1C(=O)N2C(C(=O)O)=C(Cl)CS[C@H]12)c1ccccc1 (stereo not given in full) | 2%
O=[N+]([O-])c1cc(S(=O)(=O)Nc2ccccc2)ccc1N1CCN(c2ccccc2)CC1 | 0%
NC(=O)c1sc(-c2ccsc2)cc1NS(=O)(=O)c1ccc(C(F)(F)F)cc1 | -10%[57.5 µM]
Cc1cccc(NC(=O)c2ccc(OC3CSC3)cc2)c1 | 0%
COc1ccccc1CNc1ncncc1-c1ccoc1 | 26%
CC1OC(OC2C(OC3C(O[C@H]4CC[C@]5(C)C6C=C[C@]78OC[C@@]9(CC[C@@H](C)[C@H](C)C97)[C@H](O)C[C@@]8(C)[C@]6(C)CC[C@H]5C4(C)C)OC(C)C(O)C3O)OC(CO)C(O)C2O)C(O)C(O)C1O (stereo not given in full) | 11µM*
COC(=O)/C(=N/Nc1ccccc1)N1CCCc2ccccc21 | -1%
CCC(=O)Nc1ccc(Nc2nc(C)c([N+](=O)[O-])c(Nc3ccc(NC(=O)CC)cc3)n2)cc1 | -1%
COc1ccc(CNc2ncnc3cc(OC)c(OC)cc23)cc1OC | 1%[57.5 µM]
C=CCNC(=S)N1CCN(C2CCCCC2)CC1 | 6%[57.5 µM]
CCCCCCCc1cc2c(cn1)C(=O)C(C)(OC(C)=O)C(O)=C2Cl (stereo not given) | -11%
O=C(NCc1ccccn1)c1cc(-c2ccc(Cl)cc2)nc2ccccc12 | -2%
Cc1ccc(-c2csc3ncnc(Nc4ccc(C(=O)O)cc4)c23)cc1 | 10%[57.5 µM]
Cc1ccnc(NC(=O)c2sc3cc(Cl)ccc3c2Cl)c1 | 4%
Nc1c(C=C2C=CC(=O)C=C2)c(=O)nc2snc(SCc3ccccc3)n12 | -6%[57.5 µM]
COc1ccc(-c2[nH]ncc2-c2csc(C)n2)c(O)c1 | -5%
SMILES | ERK EGF inh
CCC1CCCCN1CC(C)(C)NS(=O)(=O)c1ccccc1 (stereo not given) | 21%[57.5 µM]
COc1ccc(-c2cn[nH]c2-c2ccc(OCc3ccccc3)cc2O)cc1 | 22µM*
O=[N+]([O-])c1ccc(Nc2nc(Cl)nc(NCCO)n2)cc1 | 5%
OC(COc1ccc(CNCCc2ccc(C(F)(F)F)cc2)cc1)CN1CCCCC1 (stereo not given) | -3%
CC1CCCN(CCCNC(=O)c2cc3c(Cl)nc4ccccc4c3s2)C1 (stereo not given) | -8%
CC1O[C@@H](O[C@H]2C(Oc3cc(O)c4c(c3)OC(c3ccc(O)cc3)CC4=O)OC(CO)C(O)C2O)C(O)C(O)C1O (stereo not given in full) | 12%
CC(C)CN(CC(C)C)c1ccc(/C=N/n2cnnc2)cc1[N+](=O)[O-] | -2%
CC(C)(C)c1ccc(OC(=O)c2cccnc2)cc1 | 1%
CCOc1cc(CNCc2cccnc2)ccc1OCC(=O)NC(C)(C)C | -12%
Cc1cc(N2CCCCC2)ccc1[N+](=O)[O-] | 4%
COc1ccc(-n2ncc3c(N4CCN(Cc5ccccc5)CC4)ncnc32)cc1 | 32µM*
CCOC(=O)C1=C2c3cc(OC)c(OC)cc3CC(C)(C)N2C(=O)C1=O | -6%
COc1ccc2c(c1)c(C(=O)CN1CCN(Cc3ccccc3)CC1)c(C)n2C | -5%[57.5 µM]
CCN1/C(=C/C(C)=C/c2sc3ccccc3[n+]2CC)Sc2ccccc21 | 18µM*
COc1cc2ncnc(NCc3cccs3)c2cc1OC | 2.5µM*
Oc1c(CN2CCOCC2)cc2c(c1-c1c(O)c(CN3CCOCC3)cc3c1CCCC3)CCCC2 | -15%
C=C1C(=O)C=C2CN(C(=O)c3ccccc3)[C@@](Cc3ccc(OC)cc3)(C(=O)OC)[C@@H]12 | 13µM*
COc1ccccc1-c1cc(=O)c2cccc(OC)c2o1 | 24%
O=C(/C=C/c1cccnc1)/C=C/c1cccnc1 | 10µM*
O=C(/C=C/c1ccco1)Nc1nc(-c2ccc(F)c(F)c2)cs1 | -6%[57.5 µM]
COc1ccc2c(c1)O[C@@H](c1ccc3c(c1)OCO3)[C@H](OC(=O)N[C@H]1CCCc3ccccc31)C2=O | 4%
COC(=O)[C@@]1(Cc2ccc(OC)cc2)[C@@H]2C(=CC(=O)[C@H]2CC(=O)C(=O)N2CCCC2)CN1C(=O)c1ccccc1 | -5%
CCCn1c(C)nc2c(NCc3ccccc3)nc(C)nc21 | 1%
O=C(O)c1cccnc1SC1CC(=O)N(c2ccc(OC(F)F)cc2)C1=O (stereo not given) | -4%[57.5 µM]
CCSC1=NSC2=NC(=O)/C(=C\c3coc4ccccc4c3=O)C(=N)N12 | 32µM*
SMILES | ERK EGF inh
COc1cc2c(cc1OC)[C@H](C)N(CC1C(=O)O[C@@H]3C[C@@]4(C)CCC[C@H](C)[C@@]45OC5[C@H]13)CC2 (stereo not given in full) | -6%
N#Cc1ccc(CN2CC[C@@]3(CCCN(S(=O)(=O)c4ccccc4)C3)C2)cc1 | -8%
CCCCCCN1C=CC=C/C1=C/C=C(C#N)C#N | 10%
CCn1c(SCC(=O)Nc2cc(C)nn2-c2ccccc2)nnc1-c1cccs1 | -7%[57.5 µM]
CCCCCCCC/C=C\CCCCCCCCOC[C@H](COP(=O)([O-])OCC[N+](C)(C)C)OC(C)=O | -5%
CCOC(=O)C1CCN(c2c(NCCC(C)C)c(=O)c2=O)CC1 | 2%[57.5 µM]
COc1ccc(CNc2ncnc3c2[nH]c2cc(OC)c(OC)cc23)cc1 | -6%[57.5 µM]
COc1cc2c(cc1OC)-c1cc3nc4ccccc4nc3n1C(C)(C)C2 | 1%
CC(C)(C)[C@@H]1C=C(C(=O)Nc2ccccc2)O[C@H](OCc2ccc(CO)cc2)C1 | -2%[57.5 µM]
Cc1ccccc1NS(=O)(=O)c1ccc(Cl)cc1 | 6%
CCOC(=O)C1C(=O)NC(c2ccccc2)=NC1c1ccc(OC)cc1 (stereo not given) | -12%
CN(C)c1ccc(N=Nc2ccccc2C(=O)OCC(=O)NCC2CCCCC2)cc1 | 13µM*
c1cncc(CNc2ncnc3sc4c(c23)CCC4)c1 | -14%[57.5 µM]
Cc1ccc(N=CC2=C(O)CC(c3ccccc3Cl)CC2=O)cc1 (stereo not given) | 20µM*
CCN(CC)S(=O)(=O)c1ccc(Cl)c(NC(=O)COC(=O)c2c(C)noc2C)c1 | 7%
O=C(c1csnn1)N1CCC2(CC1)CN(c1cccc(-c3ccccc3)c1)C2 | -4%
Fc1cccc(Nc2ncnc3[nH]ncc23)c1 | 25µM*
CN(C1=C(N2CCOCC2)C(=O)c2ccccc2C1=O)c1ccccc1 | 11µM*
Cc1c(N=c2scc(-c3ccccc3)n2C)c(=O)n(-c2ccccc2)n1C | 9%
COc1ccc(OC)c(NC(=O)CSc2nncc3ccc(OC)c(OC)c23)c1 | 1%[57.5 µM]
Cc1cccc(CNc2ncnc3ccc(-c4cccnc4)cc23)c1 | 8.9µM*
Cc1cc(NS(=O)(=O)c2ccc(Nc3nc(-c4ccc(O)cc4)cs3)cc2)no1 | 1%
c1ccc(-c2csc3ncnc(NCCCN4CCOCC4)c23)cc1 | 5%
